Shown are actives, neighbours in structure and some others; about 1.7% of the full set was active somewhere.
TLR9-MyD88 inh = inhibitors of TLR9-MyD88 association in cells, primary screen, cell-based, CHO, BLA complementation, fluorescence. 340,000 tested, 0.21% active. CCF4 FRET ratio. inhibition, % at 4.98 µM. Toll-like receptor 9 (Homo sapiens) + Myeloid differentiation primary response protein …;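 active means inhibition above the mean over all tested compounds plus 3 SD, cut at about 21% in these data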
NOD2-RIPK2 inh = NOD2-RIPK2 binding disruptors in cells, primary screen, fluorescence, CHO cells, BLA complementation. inhibition, % at 4.98 µM. AID 624267, 2012. CCF4 ratio. 360,000 tested, 0.38% active; in the data active means inhibition above about 21%
Target sequence (O43353 whole entry, looked up): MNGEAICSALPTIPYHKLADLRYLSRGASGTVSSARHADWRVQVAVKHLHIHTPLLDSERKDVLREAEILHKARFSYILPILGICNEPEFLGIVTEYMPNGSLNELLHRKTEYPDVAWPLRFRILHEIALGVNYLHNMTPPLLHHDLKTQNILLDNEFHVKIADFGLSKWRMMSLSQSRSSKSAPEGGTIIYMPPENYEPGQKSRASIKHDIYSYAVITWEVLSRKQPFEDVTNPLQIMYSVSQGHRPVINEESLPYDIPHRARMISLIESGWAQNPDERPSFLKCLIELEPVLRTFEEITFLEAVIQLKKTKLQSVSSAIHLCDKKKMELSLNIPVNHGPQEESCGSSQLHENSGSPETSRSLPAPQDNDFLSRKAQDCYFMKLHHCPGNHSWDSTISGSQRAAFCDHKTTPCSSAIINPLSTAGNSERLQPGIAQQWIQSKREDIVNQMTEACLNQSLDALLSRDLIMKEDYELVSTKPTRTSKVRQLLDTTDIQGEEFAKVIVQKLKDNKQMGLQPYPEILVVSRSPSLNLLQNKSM
Myeloid diff 2 = induction of myeloid progenitor differentiation, primary screen, cell-based, flow cytometry, MLPCN library. ER-HoxA9 myeloid progenitors, lysozyme-GFP differentiation. 360,000 tested, 1% active. calls only at 10 µM;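 active means normalized GFP-positive differentiation at or above the plate's own cutoff, the solvent-only control mean plus 3 SD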;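 further: cells exposed to compound for four days before flow analysis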
TLR4 MyD88 comp = inhibitors of TLR4-MyD88 association in cells, primary screen, cell-based, HeLa CL3-4, BLA complementation, FRET ratio. AID 861, 2007. 200,000 tested, 0.18% active. inhibition, % at 8.4 µM. HeLa CL3-4 TLR4/MyD88 BLA complementation; in the data active means inhibition above about 25%
ABCB6 inh 2 = ABCB6 transporter inhibitors, primary screen, K562-ABCB6 cells, flow cytometry, MLPCN library; ATP-binding cassette sub-family B member 6 (Homo sapiens), Q9NP58; K562-ABCB6 porphyrin accumulation, 1 h; hits give low values; fluorescence ratio to DMSO, % at 10 µM; 360,000 tested, 0.19% active; AID 602162, 2011;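 active means fluorescence ratio to DMSO below 75%, the collection mean minus 3 SD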;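 further: signal is porphyrin accumulated inside mitochondria; lower ratio means ABCB6 inhibition with less porphyrin fluorescence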
NOD2-RIPK2 conf = NOD2-RIPK2 binding disruptors, retest, confirmation, fluorescence, CHO cells, BLA complementation, triplicate; shares compounds with NOD2-RIPK2 inh; CCF4 FRET; inhibition, % at 4.98 µM; 1,200 tested, 70% active;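 active means mean inhibition across replicates above a set limit taken from the earlier primary screen, cut at about 21% in these data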
NOD2 BLA counter = NOD2-RIPK2 counterscreen BLA reporter activity. CHO BLA reporter, CCF4 FRET ratio. 1,200 tested, 57% active. inhibition, % at 4.98 µM. shares compounds with NOD2-RIPK2 inh;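 active means mean inhibition above the low-control mean inhibition plus three low-control SD, cut at about 11% in these data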
Each line names hits and unclear results; the compound was inactive in the other large screens (follow-up assays come after a bar, where shown).

COc1ccc(C2=NN(c3ccc(C(=O)O)cc3)C(c3ccc(OC)c(OC)c3)C2)cc1 (centres undefined)	NOD2-RIPK2 inh 25 (no result: TLR4 MyD88 comp) | NOD2-RIPK2 conf inactive | NOD2 BLA counter 31
CN(CCc1ccccc1)C1CCCN(S(=O)(=O)CC(F)(F)F)C1 (centres undefined)	none (no result: TLR4 MyD88 comp)
Cc1cc(C)c(NC(=O)COC(=O)Cc2cccs2)c(C)c1	none (no result: TLR4 MyD88 comp)
O=C(c1ccccc1Cl)N(Cc1ccc(Br)cc1)N1C(=O)CCC1=O	NOD2-RIPK2 inh 23 | NOD2-RIPK2 conf inactive | NOD2 BLA counter inactive
CC(C)c1ccc2c(c1)C1(NN=C(c3ccccc3)S1)C(=O)N2 (centres undefined)	NOD2-RIPK2 inh 26 (no result: Myeloid diff 2) | NOD2-RIPK2 conf inactive | NOD2 BLA counter inactive
COc1ccc(C(=O)NNC(=O)c2cc3ccccc3cc2O)cc1	NOD2-RIPK2 inh 31 (no result: TLR4 MyD88 comp) | NOD2-RIPK2 conf inactive | NOD2 BLA counter inactive
Cc1cc(C)c(S(=O)(=O)N(C)c2ccccc2)c(C)c1	NOD2-RIPK2 inh 34 | NOD2-RIPK2 conf inactive | NOD2 BLA counter inactive
CCOC(=O)c1sc2nc(-c3ccccc3)ccc2c1N	NOD2-RIPK2 inh 23 | NOD2-RIPK2 conf 48 | NOD2 BLA counter 59
COc1ccc(OC)c(C(O)c2ncc(-c3cccc4ccccc34)[nH]2)c1 (centres undefined)	none (no result: TLR9-MyD88 inh, TLR4 MyD88 comp)
C#CCNC(=O)C[C@@H]1C[C@@]2(C(=O)OC)CCCCC=C2N(Cc2ccc3c(c2)OCO3)C1=O	none (no result: TLR9-MyD88 inh, TLR4 MyD88 comp, ABCB6 inh 2)
C=CCOC(=O)C1=C[C@@H](c2ccc3c(c2)OCO3)C[C@@H](OCc2ccc(CO)cc2)O1	none
O=C(NC(=S)Nc1sc2c(c1C(=O)O)CCCC2)c1ccccc1	NOD2-RIPK2 inh 35 (no result: TLR4 MyD88 comp) | NOD2-RIPK2 conf inactive | NOD2 BLA counter inactive
O=C(CSc1ncn[nH]1)NCc1ccccc1Cl	none (no result: TLR4 MyD88 comp)
Cc1ccc2c(c1)=N/C(=N\c1[nH]c(O)c3ccccc13)N=2	NOD2-RIPK2 inh 29 (no result: TLR4 MyD88 comp) | NOD2-RIPK2 conf 51 | NOD2 BLA counter 48
CN(CCOC(=O)CN1C(=O)c2ccccc2C1=O)C1=NS(=O)(=O)c2ccccc21	none (no result: TLR9-MyD88 inh, NOD2-RIPK2 inh, Myeloid diff 2, ABCB6 inh 2)
CCc1ccc2c(c1)C1(NN=C(c3ccc(C)cc3)S1)C(=O)N2 (centres undefined)	NOD2-RIPK2 inh 25 | NOD2-RIPK2 conf inactive | NOD2 BLA counter inactive
COc1ccc(CNC(=O)[C@@H]2CC=C[C@@H]3CCN(Cc4ccc(Cl)c(Cl)c4)C(=O)[C@@H]32)cc1	none (no result: TLR4 MyD88 comp)
CCOC(=O)c1c(C)[nH]c(C2=NNC(=Nc3ccc(OCC)cc3)SC2)c1C	NOD2-RIPK2 inh 35 | NOD2-RIPK2 conf inactive | NOD2 BLA counter inactive
CCOC(=O)c1sc(N)nc1-c1ccccc1	none
CC(=O)Nc1ccc(NC(=O)c2ccc(NS(=O)(=O)c3cc(C(C)(C)C)ccc3C)cc2)cc1	NOD2-RIPK2 inh 39 | NOD2-RIPK2 conf inactive | NOD2 BLA counter inactive
COc1ncc(-c2ccc(N3C(c4ccc([N+](=O)[O-])cc4)=Cc4ccccc4C3CC(C)=O)cc2)cn1 (centres undefined)	NOD2-RIPK2 inh 34 (no result: TLR9-MyD88 inh, TLR4 MyD88 comp) | NOD2-RIPK2 conf inactive | NOD2 BLA counter 18
CCCCCCSc1cc(-c2nc3ccc(Cl)cn3c2NC2CCCCC2)ccc1OC	Myeloid diff 2 inconclusive (no result: TLR4 MyD88 comp)
CC12C(=O)N(Cc3ccccc3)C(=O)C1C1C=CC2C1 (centres undefined)	none
Cc1ccc(C)c(NC(=O)CN(C)C(=O)c2cc3c(s2)CCCCC3)c1	none (no result: TLR4 MyD88 comp)
COc1ccccc1N(CC(=O)NC1CCCC1)S(=O)(=O)c1ccc(C)cc1	none (no result: TLR4 MyD88 comp)
COc1ccccc1N1C(=O)CC(N2CCN(c3ccc([N+](=O)[O-])cc3)CC2)C1=O (centres undefined)	NOD2-RIPK2 inh 22 (no result: TLR4 MyD88 comp) | NOD2-RIPK2 conf inactive | NOD2 BLA counter inactive
Cc1ccc(S(=O)(=O)N2CCN(C(=O)Cn3nc(C)c([N+](=O)[O-])c3C)CC2)c(C)c1	none (no result: TLR4 MyD88 comp)
